# Measurements published in PubChem BioAssay (NCATS).
# Results filed as inconclusive are left out. A number with no mark means an inactive call. Calls follow the shape of the dose curve; as a rule, active = well fitted cell-killing curve with a large enough effect; inconclusive = small, poorly fitted or top-dose-only effect, or effect the other way; inactive = flat fitted curve, though single readings scatter.
# System: Hek293T
# Assay: Primary qHTS to identify gynecologic anti-cancer compounds using libraries of approved drugs and bioactive compounds (AID 1345084); also: nearly all actives have a fitted effect of over 55% in size
# Details: Gynecologic cancer cell panel viability, ATPlite luminescence, 48 h, control line for the selectivity index; series mostly up to 57.5 µM; activity change, negative = cytotoxicity: at the top concentration
# Method in brief: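 Measured: luminescence after ATPlite addition (15 min, RT). Exposure: 48 h, 37 C, 5% CO2.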
# % is scaled to controls: 0 for no effect and ±100 for the full control effect.
row,Structure (SMILES),"activity change, negative = cytotoxicity"
1,CC1(C)CCC(C)(C)c2cc3c(cc21)Sc1ccccc1N=C3c1ccc(C(=O)O)cc1,8.45%
2,O=C(O)c1n[nH]c2c1C[C@H]1C[C@@H]21,-4.24%
3,COc1cc(C2Oc3c(O)cc(CCCO)cc3C2CO)ccc1O[C@H]1O[C@H](C)[C@@H](O)[C@H](O)[C@@H]1O (stereo partly drawn),4.41% [at 25.3 µM]
4,CC(=C/C(=O)O)/C=C/[C@]1(O)[C@@]2(C)CO[C@]1(C)C[C@H](O[C@@H]1O[C@H](CO)[C@@H](O)[C@H](O)[C@H]1O)C2,-0.308% [at 25.3 µM]
5,CC1(C)CC[C@]2(C(=O)O)CC[C@]3(C)C(=CCC4[C@@]5(C)C[C@H](O)[C@H](O[C@@H]6OC[C@H](O)[C@H](O)[C@H]6O)[C@@](C)(CO)C5CC[C@]43C)[C@@H]2C1 (stereo partly drawn),-8.04% [at 25.3 µM]
6,C1CCN2CC3C[C@@H](CN4CCCC[C@@H]34)[C@H]2C1,0.624%
7,COc1ccc(C)c2sc(NC(=O)c3ccncc3)nc12,2.63%
8,CC(C)[C@@H](C)/C=C/[C@@H](C)[C@H]1CC[C@H]2C3=CC=C4C[C@@H](O)CC[C@]4(C)[C@H]3CC[C@]12C,4.29% [at 25.3 µM]
9,COc1ccccc1CC(C(=O)O)N(C)C(=O)c1ccccc1 (stereo not drawn),-1.31% [at 38.5 µM]
10,C=C1[C@@H]2[C@H]3OC(=O)C(=C)[C@@H]3CC[C@@](C)(O)[C@@H]2C[C@@H]1O[C@@H]1O[C@H](CO)[C@@H](O)[C@H](O)[C@H]1O,1.52% [at 25.3 µM]
11,COCCCNCC1COc2ccccc2O1 (stereo not drawn),2.36%
12,COc1cc(/C=C/C(=O)OC2CC(OC(C)=O)C(OC(C)=O)C3C2CCC2C(=O)OC(c4ccoc4)CC23C)ccc1O[C@@H]1O[C@H](CO)[C@@H](O)[C@H](O)[C@H]1O (stereo partly drawn),-11.1% [at 25.3 µM]
13,CO[C@@H]1CC[C@H](OC[C@]2(COC(=O)c3ccc(C)[nH]3)[C@H](OC(C)=O)CC[C@@]3(C)[C@@H]4CC=C(C)[C@@H](C5=C(O)C(=O)OC5O)[C@]4(C)CC[C@@H]32)O[C@H]1C (stereo partly drawn),-3.67% [at 25.3 µM]
14,C=C1CCC2C(OC(=O)C2(O)COC(C)=O)C2C(=C)C(O)CC12 (stereo not drawn),-0.638% [at 38.5 µM]
15,CC1=C2C=C(CO)C(CO)CCC2(C)CCC1=O (stereo not drawn),4.4%
16,C=C1[C@H]2CC[C@]3(O)[C@@](CC[C@@H]4[C@](C)(C(=O)O)CCC[C@]43C)(C2)[C@H]1OC(=O)/C(C)=C\C,1.38% [at 25.3 µM]
17,O=C(O[C@H]1[C@@H]2C=CO[C@@H](O[C@@H]3O[C@H](CO)[C@@H](O)[C@H](O)[C@H]3O)[C@@H]2[C@@]2(CO)O[C@@H]12)c1ccc(O)cc1,5.87% [at 25.3 µM]
18,CC(C)(O)/C=C1/C(=O)C(C)(C)C(=O)C(C)(C)C1(O)O[C@@H]1O[C@H](COC(=O)c2cc(O)c(O)c(O)c2)[C@@H](O)[C@H](O)[C@H]1O (stereo partly drawn),-0.111% [at 25.3 µM]
19,CN1CC[C@@H](NC(=O)Nc2ccc(C#N)cc2)C[C@@H]1c1nc2ccccc2[nH]1,8.66%
20,C[C@H]1[C@H](C)CC[C@]2(C(=O)O[C@@H]3O[C@H](CO)[C@@H](O)[C@H](O)[C@H]3O)CC[C@]3(C(=O)O)C(=CCC4[C@@]5(C)CC[C@H](O[C@@H]6O[C@H](CO)[C@@H](O)[C@H](O)[C@H]6O)C(C)(C)C5CC[C@]43C)[C@H]12 (stereo partly drawn),3.39% [at 11.6 µM]
21,c1nc(NC2CCCCCC2)c2cc(CNC[C@H]3CCCO3)sc2n1,4.36%
22,CCNC(=O)[C@H]1O[C@H](n2cnc3c(NCC(c4ccccc4)c4ccccc4)nc(C(=O)NCCNC(=O)NC4CCN(c5ccccn5)CC4)nc32)[C@H](O)[C@@H]1O,7.73%
23,CC1CC(=O)C2=C(O1)OC1(C)CCC3C(C)(C)C=CC(=O)C3(C)C1C2 (stereo not drawn),-1.42% [at 38.5 µM]
24,COc1ncc(-c2ccc3c(Nc4cc(Oc5cc(F)cc(F)c5)cc(C(=O)O)c4)c(S(=O)(=O)NC4CC4)cnc3c2)c(OC)n1,19.6%
25,CC(=O)O[C@@H]1[C@H]2[C@@H](OC(=O)c3ccccc3)[C@@H](C)C[C@]2(O)[C@H](OC(C)=O)[C@@]2(C)[C@@H]3CC(C)(C)C(=O)[C@]3(OC(C)=O)C[C@@]12C,-0.823% [at 25.3 µM]
26,COc1ccc(/C=C/C(=O)O[C@@H]2[C@@H](OC(C)=O)[C@@H](OC(C)=O)[C@H](O[C@H]3[C@@H]4C=CO[C@@H](O[C@@H]5O[C@H](CO)[C@@H](O)[C@H](O)[C@H]5O)[C@@H]4[C@@]4(CO)O[C@@H]34)O[C@H]2C)cc1O,7.14% [at 25.3 µM]
27,CC1=CC(=O)OC(C)(CC(C)(O)C(=O)O)C1 (stereo not drawn),8.59%
28,O=C(OCc1cccc(O)c1O[C@@H]1O[C@H](CO)[C@@H](O)[C@H](O)[C@H]1O)C1(O)C(=O)C2C=CC1C1C=CC(=O)C(O)(C(=O)OCc3cccc(O)c3O[C@@H]3O[C@H](CO)[C@@H](O)[C@H](O)[C@H]3O)C21 (stereo partly drawn),8.15% [at 11.6 µM]
